Experimental data from PubChem BioAssay AID862 (The Scripps Research Institute Molecular Screening Center, 2007).
Among all 190,000 compounds or so, about 1,700 (0.89%) were called active. Shown is part of a subset that was picked to be rich in actives. Unmarked numbers belong to inactive results.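 Rule for the calls: active = inhibition above the mean inhibition across all screened compounds plus 3 SD (cut at about 44% in these data); inactive = the rest.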

assay: blockers of STAT3 transcriptional signaling – U3A cells, luciferase, luminescence, MLSCN library, primary screen (AID 862); details: IL-6 STAT3-luciferase reporter, at 5.5 µM, stronger effect = higher value, host cell line lacks STAT1;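 note: 0% = DMSO only wells and 100% = 100 µM nifuroxazide control wells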

| Structure (SMILES) | inhibition |
| --- | --- |
| CCn1c(/C=C/c2ccc([N+](=O)[O-])o2)nc2ccccc2c1=O | 25.7% |
| Cc1c(C(=O)Nc2ccccc2)sc2nc3n(c(=O)c12)CCCCC3 | 10.4% |
| COc1c(Cl)cc(C(=O)Nc2ccc(Cl)cn2)cc1Cl | -37.3% |
| CN(c1ccc(OCC(=O)OCC(=O)Nc2cccc([N+](=O)[O-])c2)cc1)S(=O)(=O)c1ccc(F)cc1 | 5.5% |
| COc1ccc(N2C(=O)C(O)C2c2ccc(C)cc2)cc1 (centres undefined) | -18.4% |
| Cc1ccc2c(=O)oc(N(C)C)nc2c1 | -6.4% |
| Cc1ccc(-c2cn3cc([N+](=O)[O-])ccc3n2)cc1 | 86.6% (active) |
| Cc1ccc(N2C(=O)SC(N(CC(=O)O)c3ccc(C)cc3)C2=O)cc1 (centres undefined) | 0.7% |
| c1csc(-c2nc(-c3ccncc3)no2)c1 | 16.8% |
| O=C(N/N=C/c1ccccc1O)/C(=C/c1ccccc1)CCO | 3.8% |
| O=C(Nc1ccc(N2CCN(C(=O)c3cccs3)CC2)cc1)c1cccnc1Cl | 1.7% |
| Cn1c(CCCOc2ccc(Cl)cc2Cl)n[nH]c1=S | 9.7% |
| COC(=O)CC1=NN(c2ccccc2)C(=O)C1 | 3.8% |
| CN(Cc1cccnc1)C(=O)c1cc(COc2ccc3ncccc3c2)on1 | 79.1% (active) |
| COc1ccc(Cn2c(=O)sc3ccccc32)cc1OC | 51.6% (active) |
| Cn1c(CN2CCOCC2)nc2cc(NC(=O)c3ccc(Cl)cc3)ccc21 | 66.2% (active) |
| CCCCCC(=O)Nc1ccc2oc(-c3ccncc3)nc2c1 | 21.8% |
| CCCOc1ccc(C(=O)NCCc2ccccc2)cc1 | 50.3% (active) |
| Cn1ccc(=NC=C(C#N)C#N)c2ccccc21 | 1.3% |
| O=C(CC(O)(C(F)(F)F)C(F)(F)F)Nc1ccc(Cl)c(Cl)c1 | 65.1% (active) |
| O=C(Cn1cnc2ccccc21)N/N=C/c1ccco1 | 1.9% |
| Cc1cccc(C)c1NC(=O)Nc1ccccc1-n1ccnc1 | 4% |
| C/C(CC(=O)Nc1cccc(C(F)(F)F)c1)=N\NC(=O)C(=O)NCC(C)C | 0.3% |
| O=C(Nc1ccccc1)c1ccc2c(c1)OCO2 | 18.6% |
| CCC(C)NC(=O)c1c(N)n(/N=C/c2cccs2)c2nc3ccccc3nc12 (centres undefined) | 81.7% (active) |
| COc1ccc2oc(-c3cccc(NC(=O)CSc4ccc(Cl)cc4)c3)nc2c1 | -4.6% |

| Structure (SMILES) | inhibition |
| --- | --- |
| CCCCCc1ccc(-c2ccc(C(=O)O)cc2)nc1 | 52.6% (active) |
| COc1ccc(/C=C/C(=O)OCC(=O)NCc2cccs2)cc1OC | -9.7% |
| Cc1ccc(CNC(=O)c2cccnc2Cl)cc1 | 3.5% |
| CC(=O)NC(=S)NNC(=O)c1ccc(Br)cc1 | -0.5% |
| Cc1cc(=O)oc(C)c1C(=O)N1CCCCC1 | 6.3% |
| O=C1N/C(=C/c2cccs2)C(=O)N1Cc1ccc(F)cc1 | -0.7% |
| C=CCNc1scc(-c2ccccc2)[n+]1CC=C | 4.7% |
| Cc1c(C(=O)O)nnn1-c1nonc1N | -8.4% |
| Cc1nn(CC#N)c(=O)n1N(C)c1ncc(C(F)(F)F)cc1Cl | 6.6% |
| COc1cccc(-c2nc3cc(C)ccc3o2)c1 | 45% (active) |
| Cc1ccsc1C(=O)OCC(=O)c1cc(C)n(CC2CCCO2)c1C (centres undefined) | 95.8% (active) |
| CCOc1ccc(NS(=O)(=O)c2ccc(C)c(C(N)=O)c2)cc1 | 20.3% |
| Nc1nnc(SCn2nnc3ccccc3c2=O)s1 | 9.1% |
| COc1ccc(C(=O)Nc2ccc(CN3CCOCC3)cc2)cc1 | -2.1% |
| Cc1ccc(CC2CC(=O)N(c3nc(C)cc(C)n3)C2=O)cc1 (centres undefined) | -0.9% |
| OC(COc1ccc(CN2CCSCC2)cc1)CN1CCCCC1 (centres undefined) | 4.3% |
| CC1(C)C2CC=C(/C=N/NC(=O)c3ccc(Cl)cc3)C1C2 (centres undefined) | -5.9% |
| C1CC1Cc1noc(CN2CCN(CC3CC3)CC2)n1 | 2.5% |
| Cc1csc(=Nc2ccccc2)n1CCO | 5.8% |
| O=C(OCC(=O)c1cccs1)c1ccc([N+](=O)[O-])o1 | 0.6% |
| COc1ccc(-c2cn3ccsc3n2)cc1 | 28.9% |
| c1ccc(Cc2cc[n+](Cc3ccccc3)cc2)cc1 | 10.2% |
| COC(=O)c1c(C)oc2ccc(N(C(=O)Oc3ccccc3)S(=O)(=O)c3ccccc3)cc12 | 5.2% |
| Cc1ccc(-c2csc(NC(=O)Cc3cccs3)n2)cc1C | 12.1% |
| Cc1cc(NC(=O)CSc2nc3c(cc2C#N)CCCCC3)no1 | -1.5% |
| O=C1CCCC(O)=C1N=Nc1ccc2ncsc2c1 | -0.2% |

| Structure (SMILES) | inhibition |
| --- | --- |
| CCN1CCN(CC(=O)c2cc(OC)c(OC)c(OC)c2)CC1 | 11.2% |
| COc1cc(SC)ccc1C(=O)Nc1nc(C)cs1 | 111% (active) |
| CCCn1nc(C(=O)Nc2ccc3nc(C)sc3c2)c2ccccc2c1=O | 0.8% |
| Cc1cc(C2=NNC(=Nc3ccc(S(=O)(=O)N4CCOCC4)cc3)SC2)c(C)n1CC1CCCO1 (centres undefined) | -0.3% |
| CCOC(=O)CNc1nc2ccccc2n2c(C)nnc12 | 24.4% |
| Cc1nc2cc(NC(=O)NC3CC3)ccc2n1C | 7.5% |
| c1ccc2[nH]c(-c3nc4ccccc4[nH]3)nc2c1 | 44.2% (active) |
| COc1nc(-c2ccc(Cl)cc2)ccc1-c1noc(-c2cccs2)n1 | -4.2% |
| Cc1ccc2cc3cc(C(=O)N4CCCCCC4)oc3nc2c1 | 48.7% (active) |
| CC(Sc1nncn1C)C(=O)Nc1cc(C(F)(F)F)ccc1N1CCOCC1 (centres undefined) | 0.4% |
| O=[N+]([O-])c1ccc2oc(-c3cccc(O)c3)nc2c1 | 1.8% |
| CCOC(=O)CSc1nc(C)cc2c1C(=O)OC2 | -1% |
| CN(c1ccc2nc3ccccc3c(=O)n2n1)C1CCCCC1 | 105% (active) |
| Cc1cc(C(=O)CSc2nc(N)cc(=O)[nH]2)c(C)n1-c1cccc(F)c1 | 20.1% |
| COc1ccccc1C(=O)Nc1ccc(OCc2nnc3c4ccccc4c(C)nn23)cc1 | 21.6% |
| Cc1cccc(C)c1NC(=O)C1(N(C(=O)c2ccccn2)c2ccc(O)cc2)CCCCC1 | 0.2% |
| COc1ccc(-c2nc3cc([N+](=O)[O-])ccc3o2)cc1OC | 20.3% |
| CCOC(=O)CNC(=O)/C(=C\c1ccc(F)cc1)NC(=O)c1ccccc1 | 1.9% |
| Cc1ccc2[nH]c(=O)c(CN3CCCCC3)c(-c3ccccc3)c2c1 | 8.1% |
| CC(C)c1csc(CN2CCC(CO)(Cc3ccccc3)CC2)n1 | 2.1% |
| Cc1ccc(NC(=O)NNC(=O)c2sccc2-n2cccc2)cc1 | -2.5% |
| CS(=O)(=O)N(Cc1ccccc1Cl)c1ccc(C(=O)NCc2cccnc2)cc1 | -0.3% |
| CCNC(=S)NNC(=O)c1ccc2ncccc2c1 | 7.8% |
| O=c1oc(/C=C/c2ccccc2)nc2ccccc12 | 44.2% (active) |
| O=C1NC(=Nc2ccc(Cl)cc2)SC1Cc1cccc(Cl)c1Cl (centres undefined) | 0.2% |
| CN(C)S(=O)(=O)c1cccc(NC(=S)N/N=C/C(=O)c2ccccc2)c1 | 8% |

| Structure (SMILES) | inhibition |
| --- | --- |
| CCCCCc1ccc(-c2ccc(OCC)cc2)nc1 | 25.3% |
| COc1ccc(C(=O)NC(=S)Nc2ccc(Cl)cn2)cc1OC | 20.4% |
| CCN(CC)C(=O)c1ccc(O)c(OC)c1 | -3% |
| O=C(Nc1ccc2c(c1)OCCO2)c1ccc(Cl)c(S(=O)(=O)N2CCCCC2)c1 | 25.5% |
| CCOc1ccc(C(CC(=O)O)n2cnnn2)cc1OC (centres undefined) | 17.4% |
| COc1ccccc1CNC(=O)CCn1c(=O)sc2ccccc21 | -0.6% |
| Clc1cccc(-c2nc(NCC3CCCO3)c3ccccc3n2)c1 (centres undefined) | 15.5% |
| O=C(NCCSCc1ccccc1)c1ccc(Cl)c(S(=O)(=O)N2CCOCC2)c1 | 21% |
| O=C(N/N=C/c1ccc([N+](=O)[O-])o1)c1cn(-c2ccccc2)nc1-c1ccc(F)cc1 | 25% |
| Fc1ccc2[nH]c3c(N4CCN(Cc5ccc6c(c5)OCO6)CC4)ncnc3c2c1 | 65.5% (active) |
| Oc1ccccc1C=NC1CCCCC1N=Cc1ccccc1O (centres undefined) | 5.7% |
| CC(C)(CNC(=O)c1ccc(Cl)c(S(=O)(=O)N2CCc3ccccc3C2)c1)N1CCOCC1 | 49.5% (active) |
| O=c1c2ccccc2nc2n1C1(CCCCC1)Cc1ccccc1-2 | -3.8% |
| Cc1ccc(-n2ncc3c(N4CCN(c5ccc(F)cc5)CC4)ncnc32)c(C)c1 | 69.6% (active) |
| Cn1cc([N+](=O)[O-])c(C(=O)Nc2ccc3c(c2)OCCO3)n1 | 51.3% (active) |
| COc1ccccc1Oc1ccc(S(=O)(=O)Nc2cccnc2)cc1 | 48.9% (active) |
| c1coc(CNc2ncnc3ccccc23)c1 | 61.2% (active) |
| COc1cccc(-c2cc(C(=O)N/N=C/c3ccc(OC)c(COC(C)=O)c3)c3ccccc3n2)c1 | -6% |
| COc1ccc2nc(Nc3nc4cc5c(cc4s3)OCCO5)sc2c1 | 10.2% |
| CCC(=O)OCCNc1nc(-c2ccccc2)nc2ccccc12 | 1.5% |
| Cc1ccc(-c2csc(NC(=O)c3cnccn3)n2)cc1C | 15.5% |
| CCC(C)CN1CCC(CO)(Cc2ccccc2Cl)CC1 (centres undefined) | 3.5% |
| Cc1cc(N2CCN(Cc3ccc4c(c3)OCO4)CC2)n2ncnc2n1 | -1.7% |
| CCC(=O)Nc1ccc2c(c1)nc(CCN1CCN(C)CC1)n2C | 9.8% |
| Nc1ccc(-c2nnc(-c3ccc(-c4ccccc4)cc3)o2)cc1 | -2.7% |
| COc1ccc(C2=NOC(COC(=O)c3ccc4ccccc4n3)C2)cc1 (centres undefined) | -2.7% |
